Experimental data as given in PubChem BioAssay (EPA / NIEHS).
Activity calls are given as the source filed them. The calls were made as follows: active = hit-call score of the fitted dose curve at least 0.9, where 1 is the maximum; inactive = score below 0.9.

Experiments:
[1] = target: Transcription factor E2F1 (Homo sapiens) (UniProt Q01094); assay: ATG_E2F_CIS: Attagene CIS-FACTORIAL HepG2 Assay for human E2F Transcription Factor 1 (AID 2282935); settings: HepG2 Attagene cis-reporter, E2F reporter RNA transcripts; actives raise or lower the signal
Sequence of Transcription factor E2F1 (Homo sapiens) (Q01094 whole entry, looked up): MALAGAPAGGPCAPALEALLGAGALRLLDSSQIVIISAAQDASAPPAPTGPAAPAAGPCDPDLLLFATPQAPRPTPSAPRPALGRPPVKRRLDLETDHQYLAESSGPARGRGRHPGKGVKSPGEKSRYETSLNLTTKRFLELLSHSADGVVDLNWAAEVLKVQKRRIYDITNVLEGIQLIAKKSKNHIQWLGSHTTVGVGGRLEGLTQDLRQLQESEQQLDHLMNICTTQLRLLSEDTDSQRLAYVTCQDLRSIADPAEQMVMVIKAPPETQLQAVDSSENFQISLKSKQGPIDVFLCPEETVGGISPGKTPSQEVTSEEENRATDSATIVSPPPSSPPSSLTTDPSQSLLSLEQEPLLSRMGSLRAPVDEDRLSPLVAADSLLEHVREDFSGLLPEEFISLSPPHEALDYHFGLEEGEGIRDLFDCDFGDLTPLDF
Summary of the method: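 Endogenous E2F1 activity read through cis-promoter reporter units transfected into HepG2. After 24 h compound treatment, reporter mRNA measured by RT-PCR, HpaI digestion and capillary electrophoresis. Bidirectional fit versus DMSO.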

[2] = ATG_E_Box_CIS: Attagene CIS-FACTORIAL HepG2 Assay for human Enhancer Box (E-box) (AID 2282936); settings: HepG2 E-box cis-reporter transcription, actives raise or lower the signal
Summary of the method: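 HepG2 cells transiently transfected with multiplexed cis-element reporter units, dosed 24 h; reporter mRNA quantified by RT-PCR, 6-FAM labelling, HpaI digestion and capillary electrophoresis. E-box (USF1) signal fitted bidirectionally vs DMSO.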

[3] = ATG_M_61_CIS: Attagene CIS-FACTORIAL HepG2 Assay for M61 Transcription Factor (Internal Marker) (AID 2282937); settings: HepG2 Attagene CIS-FACTORIAL M61 internal marker reporter; actives raise or lower the signal
Summary of the method: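 Background-control endpoint: HepG2 cells with cis-regulated reporter constructs, 24 h exposure, reporter mRNA detected via fluorescent primer extension and capillary electrophoresis; values from bidirectional fitting with DMSO baseline.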

[4] = ATG_EGR_CIS: Attagene CIS-FACTORIAL HepG2 Assay for human Early Growth Response 1 (EGR1) (AID 2282938); settings: HepG2 Attagene CIS-FACTORIAL EGR reporter mRNA; actives raise or lower the signal
Summary of the method: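 Endpoint derived by bidirectional fitting versus DMSO vehicle. Method: cis-promoter reporter units transfected into HepG2, 24 h dosing, RNA isolation, RT-PCR with 6-FAM primer extension and HpaI digestion, then capillary electrophoresis fluorescence detection.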

[5] = ATG_M_19_CIS: Attagene CIS-FACTORIAL HepG2 Assay for M19 Transcription Factor (Internal Marker) (AID 2282939); settings: HepG2 Attagene CIS-FACTORIAL M19 internal marker reporter; actives raise or lower the signal
Summary of the method: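 Chemical-treated HepG2 (24 h) with MRTU constructs; reporter transcripts detected by fluorescent RT-PCR fragment analysis on capillary electrophoresis. Internal background marker, DMSO as baseline.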

[6] = ATG_ERE_CIS: Attagene CIS-FACTORIAL HepG2 Assay for Estrogen Response Element (ERE) (AID 2282940); settings: HepG2 ERE cis-reporter, Attagene RNA transcript; actives raise or lower the signal
Summary of the method: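 Human liver cells (HepG2) bearing transiently transfected, promoter-regulated reporter units were exposed 24 h. Reporter mRNA induction was detected by capillary electrophoresis of labelled RT-PCR products and fitted bidirectionally to DMSO.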

[7] = ATG_Ets_CIS: Attagene CIS-FACTORIAL HepG2 Assay for human Erythroblast Transformation Specific (ETS) (AID 2282941); settings: HepG2 ETS cis-reporter transcription, actives raise or lower the signal
Summary of the method: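 HepG2 cells transiently transfected with cis-promoter reporter transcription units were dosed for 24 h; reporter mRNA was measured by RT-PCR, 6-FAM primer extension, HpaI digestion and capillary electrophoresis, with bidirectional fitting against DMSO baseline.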

[8] = target: Hepatocyte nuclear factor 3-beta (Homo sapiens) (UniProt Q9Y261); assay: ATG_FoxA2_CIS: Attagene CIS-FACTORIAL HepG2 Assay for human Forkhead box A2 (FOXA2) (AID 2282942); settings: HepG2 cis-reporter transcription factor activity, 24 h; actives raise or lower the signal
Sequence of Hepatocyte nuclear factor 3-beta (Homo sapiens) (Q9Y261 whole entry, looked up): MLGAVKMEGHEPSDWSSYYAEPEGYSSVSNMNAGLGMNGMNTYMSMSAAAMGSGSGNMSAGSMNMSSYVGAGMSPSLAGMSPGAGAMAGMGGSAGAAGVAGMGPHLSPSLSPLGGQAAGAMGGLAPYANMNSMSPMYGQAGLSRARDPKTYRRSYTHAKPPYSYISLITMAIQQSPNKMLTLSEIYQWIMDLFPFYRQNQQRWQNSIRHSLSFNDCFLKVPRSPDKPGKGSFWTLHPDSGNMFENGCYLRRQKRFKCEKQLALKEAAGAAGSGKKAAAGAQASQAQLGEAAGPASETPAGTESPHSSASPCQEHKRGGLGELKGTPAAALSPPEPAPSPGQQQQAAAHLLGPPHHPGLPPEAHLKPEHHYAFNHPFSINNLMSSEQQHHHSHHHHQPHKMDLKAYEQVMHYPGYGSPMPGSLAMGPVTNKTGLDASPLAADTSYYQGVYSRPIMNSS
Summary of the method: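 Measured: reporter mRNA induction or loss in HepG2 transiently carrying multiple cis-regulated reporter units, 24 h after dosing. Quantified by RT-PCR plus capillary electrophoresis, normalised to DMSO.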

[9] = ATG_FoxO_CIS: Attagene CIS-FACTORIAL HepG2 Assay for human Forkhead box O (FoxO) (AID 2282943); settings: HepG2 Attagene cis-reporter, FoxO element, mRNA; actives raise or lower the signal
Summary of the method: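 Transfected HepG2 reporter cells exposed to test chemical for 24 h; reporter RNA measured by reverse transcription, PCR and fluorescent capillary electrophoresis; curves fitted for increases and decreases against DMSO.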

[10] = ATG_GATA_CIS: Attagene CIS-FACTORIAL HepG2 Assay for human GATA Binding Protein (AID 2282944); settings: HepG2 GATA cis-element reporter, Attagene multiplex mRNA; actives raise or lower the signal
Summary of the method: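 Transfected cis-reporter HepG2 cells were treated with chemicals for 24 hours. Total RNA was then converted to cDNA, amplified with reporter-specific primers and analysed by fluorescent capillary electrophoresis, using DMSO-treated wells as baseline.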

[11] = ATG_GLI_CIS: Attagene CIS-FACTORIAL HepG2 Assay for human Zinc Finger Protein GLI1 (AID 2282945); settings: HepG2, Attagene cis-factorial reporter mRNA, GLI element; actives raise or lower the signal
Summary of the method: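 Transiently transfected HepG2 cells report endogenous transcription factor activity via cis-element-driven reporter units. After 24 h compound exposure, reporter mRNA was measured by RT-PCR with capillary electrophoresis; bidirectional fitting against DMSO baseline.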

[12] = ATG_ISRE_CIS: Attagene CIS-FACTORIAL HepG2 Assay for human Interferon Regulatory Factor 1 (IRF1) binding to an Interferon-Stimulated Response Element (ISRE) (AID 2282948); settings: HepG2 ISRE cis-reporter (Attagene), mRNA transcription readout; actives raise or lower the signal
Summary of the method: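 HepG2 cells transiently transfected with multiplexed cis-promoter reporter units; after 24 h compound exposure, reporter mRNA quantified by RT-PCR, FAM labelling, HpaI digestion and capillary electrophoresis. Bidirectional fit versus DMSO baseline.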

[13] = ATG_M_32_CIS: Attagene CIS-FACTORIAL HepG2 Assay for M32 Transcription Factor (Internal Marker) (AID 2282949); settings: HepG2 Attagene cis-factorial M32 reporter, mRNA; actives raise or lower the signal;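 also: background control marker of the multiplexed CIS panel rather than a real target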
Summary of the method: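 Fluorescent capillary electrophoresis peaks of HpaI-digested, FAM-labelled RT-PCR reporter products give the signal. Source: transiently transfected human liver HepG2 cells, 24 h after chemical dosing; bidirectional fitting against DMSO.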

[14] = ATG_M_06_CIS: Attagene CIS-FACTORIAL HepG2 Assay for M06 Transcription Factor (Internal Marker) (AID 2282950); settings: HepG2 Attagene CIS-FACTORIAL M06 internal marker reporter; actives raise or lower the signal
Summary of the method: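 Cells (HepG2, transiently carrying cis-driven reporter units) receive chemical for 24 h before RNA isolation. Reporter cDNA is PCR-amplified, FAM-labelled by primer extension, HpaI-digested and sized on a capillary analyser.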

[15] = target: Hypoxia-inducible factor 1-alpha (Homo sapiens) (UniProt Q16665); assay: ATG_HIF1a_CIS: Attagene CIS-FACTORIAL HepG2 Assay for human Hypoxia Inducible Factor 1 (HIF1A) (AID 2282951); settings: HepG2 Attagene cis-factorial HIF1a reporter transcription; actives raise or lower the signal
Sequence of Hypoxia-inducible factor 1-alpha (Homo sapiens) (Q16665 whole entry, looked up): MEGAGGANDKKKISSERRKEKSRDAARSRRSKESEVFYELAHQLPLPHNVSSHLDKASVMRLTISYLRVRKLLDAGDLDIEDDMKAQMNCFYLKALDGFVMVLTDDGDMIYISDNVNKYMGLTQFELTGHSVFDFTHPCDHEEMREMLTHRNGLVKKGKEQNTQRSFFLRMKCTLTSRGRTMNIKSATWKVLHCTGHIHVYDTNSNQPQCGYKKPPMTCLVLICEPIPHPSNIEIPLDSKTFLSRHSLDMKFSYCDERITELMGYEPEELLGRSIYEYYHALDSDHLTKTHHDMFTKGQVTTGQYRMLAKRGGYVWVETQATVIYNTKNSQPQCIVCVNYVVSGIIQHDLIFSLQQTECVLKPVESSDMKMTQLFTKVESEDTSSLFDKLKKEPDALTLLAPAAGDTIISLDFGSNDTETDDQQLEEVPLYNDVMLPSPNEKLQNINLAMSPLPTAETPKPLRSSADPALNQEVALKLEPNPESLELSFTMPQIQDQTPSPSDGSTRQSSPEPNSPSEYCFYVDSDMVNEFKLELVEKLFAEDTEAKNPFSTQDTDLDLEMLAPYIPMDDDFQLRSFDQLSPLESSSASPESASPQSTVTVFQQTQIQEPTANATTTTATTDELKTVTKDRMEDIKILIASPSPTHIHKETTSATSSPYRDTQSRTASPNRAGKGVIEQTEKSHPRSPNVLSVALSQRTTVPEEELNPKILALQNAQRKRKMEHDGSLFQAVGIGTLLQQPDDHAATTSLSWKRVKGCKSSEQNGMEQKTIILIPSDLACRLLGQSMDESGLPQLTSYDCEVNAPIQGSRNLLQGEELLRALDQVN
Summary of the method: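 Dosed 24 h, transfected HepG2 cells yielded total RNA whose reporter transcripts were RT-PCR-amplified and sized by capillary electrophoresis using fluorescent labelling; DMSO defined baseline, with gain and loss of signal both fitted.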

[16] = target: Hepatocyte nuclear factor 6 (Homo sapiens) (UniProt Q9UBC0); assay: ATG_HNF6_CIS: Attagene CIS-FACTORIAL HepG2 Assay for human Hepatocyte Nuclear Factor 6 (HNF6) (AID 2282952); settings: HepG2 Attagene cis-factorial HNF6 reporter transcription; actives raise or lower the signal
Sequence of Hepatocyte nuclear factor 6 (Homo sapiens) (Q9UBC0 whole entry, looked up): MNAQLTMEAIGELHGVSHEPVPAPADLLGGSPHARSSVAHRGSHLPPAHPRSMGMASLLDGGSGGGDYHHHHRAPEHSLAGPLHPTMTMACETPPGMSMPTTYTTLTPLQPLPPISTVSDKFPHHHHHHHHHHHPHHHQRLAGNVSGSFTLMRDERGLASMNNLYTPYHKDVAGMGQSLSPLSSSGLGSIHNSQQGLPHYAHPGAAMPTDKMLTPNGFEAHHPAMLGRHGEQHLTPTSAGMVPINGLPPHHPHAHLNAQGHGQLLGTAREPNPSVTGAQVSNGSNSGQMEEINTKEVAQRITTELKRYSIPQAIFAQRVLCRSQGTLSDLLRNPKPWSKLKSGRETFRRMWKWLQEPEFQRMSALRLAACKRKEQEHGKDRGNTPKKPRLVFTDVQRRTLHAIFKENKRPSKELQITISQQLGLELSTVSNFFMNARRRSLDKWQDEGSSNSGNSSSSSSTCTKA
Summary of the method: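 Transiently transfected HepG2 cells expressing cis-regulated reporter transcription units were exposed to chemical for 24 h in a 24-well format. Reporter transcript abundance was determined by fluorescence capillary electrophoresis.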

[17] = target: Heat shock factor protein 1 (Homo sapiens) (UniProt Q00613); assay: ATG_HSE_CIS: Attagene CIS-FACTORIAL HepG2 Assay for human Heat Shock Transcription Factor 1 (HSE) (AID 2282953); settings: HepG2 HSE cis-reporter, Attagene RNA transcription; actives raise or lower the signal
Sequence of Heat shock factor protein 1 (Homo sapiens) (Q00613 whole entry, looked up): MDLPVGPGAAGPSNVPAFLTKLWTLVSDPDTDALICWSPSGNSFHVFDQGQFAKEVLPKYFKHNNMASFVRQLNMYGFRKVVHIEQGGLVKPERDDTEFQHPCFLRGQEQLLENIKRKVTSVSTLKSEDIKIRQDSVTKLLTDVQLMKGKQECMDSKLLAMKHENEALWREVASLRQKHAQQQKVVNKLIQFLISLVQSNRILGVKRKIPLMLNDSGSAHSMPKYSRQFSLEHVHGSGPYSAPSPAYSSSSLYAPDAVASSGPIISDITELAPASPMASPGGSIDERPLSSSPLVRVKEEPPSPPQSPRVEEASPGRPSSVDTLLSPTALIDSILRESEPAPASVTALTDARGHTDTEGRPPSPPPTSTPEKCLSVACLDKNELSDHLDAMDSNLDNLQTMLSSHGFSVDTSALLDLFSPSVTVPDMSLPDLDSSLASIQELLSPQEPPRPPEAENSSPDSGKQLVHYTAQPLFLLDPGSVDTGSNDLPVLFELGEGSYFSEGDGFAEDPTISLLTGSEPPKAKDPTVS
Summary of the method: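 Liver-derived HepG2 cells carry transiently introduced multiple reporter units governed by cis promoters. Reporter RNA measured 24 h post-dose through reverse transcription, PCR amplification, fluorescent labelling and capillary electrophoresis, normalised to DMSO.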

[18] = ATG_MRE_CIS: Attagene CIS-FACTORIAL HepG2 Assay for human Metal Responsive Element (MRE) (AID 2282954); settings: HepG2 MRE cis-reporter transcription, Attagene multiplex; actives raise or lower the signal
Summary of the method: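 HepG2 cells transiently transfected with cis-element-driven reporter units; mRNA measured 24 h after dosing. Reporter transcripts quantified by RT-PCR, FAM labelling, HpaI digestion and capillary electrophoresis; bidirectional fit versus DMSO.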

[19] = target: Bile acid receptor (Homo sapiens) (UniProt Q96RI1); assay: ATG_IR1_CIS: Attagene CIS-FACTORIAL HepG2 Assay for human Nuclear Receptor Subfamily 1 Group H Member 4 (NR1H4), IR1 submotif (AID 2282946); settings: IR1 reporter transcription, actives raise or lower the signal
Sequence of Bile acid receptor (Homo sapiens) (Q96RI1 whole entry, looked up): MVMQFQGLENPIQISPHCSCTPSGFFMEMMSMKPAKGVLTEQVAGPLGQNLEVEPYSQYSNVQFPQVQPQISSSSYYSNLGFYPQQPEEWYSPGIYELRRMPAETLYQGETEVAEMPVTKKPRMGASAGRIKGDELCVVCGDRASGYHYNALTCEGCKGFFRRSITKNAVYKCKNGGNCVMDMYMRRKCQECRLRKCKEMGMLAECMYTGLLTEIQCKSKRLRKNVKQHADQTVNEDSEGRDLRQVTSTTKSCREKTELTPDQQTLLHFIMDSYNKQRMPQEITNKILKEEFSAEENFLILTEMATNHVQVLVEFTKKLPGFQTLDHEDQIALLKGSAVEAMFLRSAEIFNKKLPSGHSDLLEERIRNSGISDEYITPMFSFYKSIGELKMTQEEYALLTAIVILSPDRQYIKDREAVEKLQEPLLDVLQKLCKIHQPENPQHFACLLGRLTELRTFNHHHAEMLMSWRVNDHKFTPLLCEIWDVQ
Summary of the method: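 HepG2 cells transiently transfected with multiple cis-promoter-driven reporter units to measure endogenous transcription factor activity; 24 h exposure. Reporter mRNA read by RT-PCR, FAM labelling, HpaI digestion and capillary electrophoresis. Bidirectional fit versus DMSO.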

[20] = ATG_GRE_CIS: Attagene CIS-FACTORIAL HepG2 Assay for human Glucocorticoid Response Elements (GRE) (AID 2282947); settings: HepG2 GRE cis-reporter, Attagene multiplex mRNA; actives raise or lower the signal
Summary of the method: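 Transiently transfected HepG2 cells carrying GRE cis-reporter units (endogenous TF activity) dosed 24 h; reporter mRNA quantified by RT-PCR, 6-FAM labelling, HpaI digestion and capillary electrophoresis. Bidirectional fit versus DMSO baseline.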

Measured: AC50

Cc1cccc(N(C)C)c1
inactive: [1] | [2] | [3] | [4] | [5] | [6] | [7] | [8] | [9] | [10] | [11] | [12] | [13] | [14] | [15] | [16] | [17] | [18]

FC(F)(F)C(F)(F)CNCC(F)(F)C(F)(F)F
inactive: [1] | [2] | [3] | [4] | [5] | [6] | [7] | [8] | [10] | [11] | [19] | [20] | [12] | [13] | [14] | [15] | [16] | [17] | [18]

FC(F)(F)C(F)(F)C(F)(F)C(F)(F)C(F)(F)C(F)(F)C(F)(F)Br
inactive: [1] | [2] | [3] | [4] | [5] | [6] | [7] | [8] | [9] | [10] | [11] | [12] | [13] | [14] | [15] | [16] | [17] | [18]

CC/C=C\CCOC(C)=O
inactive: [1] | [2] | [3] | [4] | [5] | [6] | [7] | [8] | [9] | [10] | [11] | [20] | [12] | [13] | [14] | [15] | [16] | [17] | [18]

OCCCC(F)(F)C(F)(F)C(F)(F)F
inactive: [1] | [2] | [3] | [4] | [5] | [6] | [7] | [8] | [9] | [10] | [11] | [20] | [12] | [13] | [14] | [15] | [16] | [17] | [18]

FC(F)(F)C(F)(F)C(F)(F)CI
inactive: [1] | [2] | [3] | [4] | [5] | [6] | [7] | [8] | [10] | [11] | [19] | [20] | [12] | [13] | [14] | [15] | [16] | [17] | [18]

O=C(O)C(F)(F)C(F)(F)C(F)F
inactive: [1] | [2] | [3] | [4] | [5] | [6] | [7] | [8] | [9] | [10] | [11] | [20] | [12] | [13] | [14] | [15] | [16] | [17] | [18]

O=C(O)C(F)(F)C(F)(F)C(F)(F)C(F)(F)C(F)(F)C(F)(F)C(F)(F)C(F)(F)C(F)(F)C(F)(F)C(F)(F)C(F)(F)C(F)(F)F
inactive: [1] | [2] | [3] | [4] | [5] | [6] | [7] | [8] | [9] | [10] | [11] | [12] | [13] | [14] | [15] | [16] | [17] | [18]

CCCCCCCCCCCCCCCC[N+](C)(C)Cc1ccccc1
inactive: [1] | [3] | [4] | [5] | [6] | [7] | [8] | [10] | [11] | [20] | [13] | [14] | [15] | [16] | [18]
active: [2] 47.1 µM | [19] 10.2 µM | [12] 47.6 µM | [17] 24.5 µM

O=S(=O)(OCC(F)F)C(F)(F)F
inactive: [1] | [2] | [3] | [4] | [5] | [6] | [7] | [8] | [9] | [10] | [11] | [20] | [12] | [13] | [14] | [15] | [16] | [17] | [18]

Cc1cc(C)cc(O)c1
inactive: [1] | [2] | [3] | [4] | [5] | [6] | [7] | [8] | [9] | [10] | [11] | [20] | [12] | [13] | [14] | [15] | [16] | [17] | [18]

CC(=O)Nc1ccc(N=Nc2cc(C)ccc2O)cc1
active: [18] 27.6 µM
inactive: [1] | [2] | [3] | [4] | [5] | [6] | [7] | [8] | [9] | [10] | [11] | [12] | [13] | [14] | [15] | [16] | [17]
